# Results: paper PMC7862700, “An all-to-all approach to the identification of sequence-specific readers for epigenetic DNA modifications on cytosine”
# Experiments:
# Test in all cases: DAPPL (digital affinity profiling via proximity ligation, sequencing); 10 mM Tris-HCl pH 7.5, 50 mM NaCl, 1 mM DTT, 4% glycerol, room temperature, 30 min; GST-TFs on glutathione beads, 16-mer random dsDNA library, 0.1% formaldehyde crosslink after washing; high values mean tight binding
# [1] = biological target: T1, FLI1 (Homo sapiens, UniProt Q01543 1-452); settings: protein: recombinant; tags: N-terminal GST; dsDNA, one strand shown
# T1 sequence: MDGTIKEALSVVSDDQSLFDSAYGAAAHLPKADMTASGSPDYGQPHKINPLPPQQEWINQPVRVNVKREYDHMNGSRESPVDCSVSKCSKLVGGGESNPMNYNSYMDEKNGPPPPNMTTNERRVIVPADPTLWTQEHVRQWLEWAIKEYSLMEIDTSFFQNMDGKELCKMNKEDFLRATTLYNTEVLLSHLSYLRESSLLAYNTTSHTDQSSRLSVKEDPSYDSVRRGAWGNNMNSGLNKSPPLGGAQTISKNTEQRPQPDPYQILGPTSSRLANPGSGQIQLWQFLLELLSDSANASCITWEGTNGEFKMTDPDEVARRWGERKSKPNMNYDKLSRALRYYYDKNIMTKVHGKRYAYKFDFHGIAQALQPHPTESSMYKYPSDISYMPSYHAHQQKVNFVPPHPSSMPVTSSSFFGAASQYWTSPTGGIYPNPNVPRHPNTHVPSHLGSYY
# Summary of the method: (§1)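 Human transcription factors were made in yeast as GST fusions, captured on glutathione beads and barcoded with DNA. With a tag-only sample included, the pool was incubated with 200 nmole of a random double-stranded 16-mer DNA library in Tris/NaCl/DTT/glycerol buffer at room temperature for 30 min, then crosslinked with 0.1% formaldehyde after washing, ligated by proximity, amplified and sequenced. For binding signal, each hexamer's read frequency for a factor is divided by its frequency for the tag-only sample.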
# [2] = biological target: T2, ELK1 (Homo sapiens, UniProt P19419 1-428); settings: protein: recombinant; tags: N-terminal GST; dsDNA, one strand shown
# T2 sequence: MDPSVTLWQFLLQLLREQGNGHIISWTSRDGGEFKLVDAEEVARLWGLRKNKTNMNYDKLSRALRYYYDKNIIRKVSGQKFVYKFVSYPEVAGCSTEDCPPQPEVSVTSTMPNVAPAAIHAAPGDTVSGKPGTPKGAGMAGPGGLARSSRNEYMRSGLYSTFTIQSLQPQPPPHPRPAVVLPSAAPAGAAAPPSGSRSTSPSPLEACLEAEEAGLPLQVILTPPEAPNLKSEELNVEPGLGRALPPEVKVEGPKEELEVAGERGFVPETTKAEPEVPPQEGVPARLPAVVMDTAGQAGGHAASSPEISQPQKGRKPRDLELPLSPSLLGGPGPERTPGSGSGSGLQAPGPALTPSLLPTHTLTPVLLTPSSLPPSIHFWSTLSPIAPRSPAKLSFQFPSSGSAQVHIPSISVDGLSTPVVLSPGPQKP
# Summary of the method: as §1
# [3] = biological target: T3, GABPA (Homo sapiens, UniProt Q06546 1-454); settings: protein: recombinant; tags: N-terminal GST; dsDNA, one strand shown
# T3 sequence: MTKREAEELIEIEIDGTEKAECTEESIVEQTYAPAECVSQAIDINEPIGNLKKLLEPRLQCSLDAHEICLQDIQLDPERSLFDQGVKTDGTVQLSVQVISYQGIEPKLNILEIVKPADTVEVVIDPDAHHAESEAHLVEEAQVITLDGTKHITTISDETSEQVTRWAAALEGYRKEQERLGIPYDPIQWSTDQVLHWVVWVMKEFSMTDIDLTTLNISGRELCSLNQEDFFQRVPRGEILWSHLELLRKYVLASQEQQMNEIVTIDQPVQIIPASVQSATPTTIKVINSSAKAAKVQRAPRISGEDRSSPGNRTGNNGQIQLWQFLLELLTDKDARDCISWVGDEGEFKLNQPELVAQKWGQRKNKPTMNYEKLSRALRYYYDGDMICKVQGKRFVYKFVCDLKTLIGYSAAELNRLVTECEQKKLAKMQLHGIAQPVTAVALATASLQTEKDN
# Summary of the method: as §1
# [4] = biological target: T4, ERG (Homo sapiens, UniProt P11308 1-479); settings: protein: recombinant; tags: N-terminal GST; dsDNA, one strand shown
# T4 sequence: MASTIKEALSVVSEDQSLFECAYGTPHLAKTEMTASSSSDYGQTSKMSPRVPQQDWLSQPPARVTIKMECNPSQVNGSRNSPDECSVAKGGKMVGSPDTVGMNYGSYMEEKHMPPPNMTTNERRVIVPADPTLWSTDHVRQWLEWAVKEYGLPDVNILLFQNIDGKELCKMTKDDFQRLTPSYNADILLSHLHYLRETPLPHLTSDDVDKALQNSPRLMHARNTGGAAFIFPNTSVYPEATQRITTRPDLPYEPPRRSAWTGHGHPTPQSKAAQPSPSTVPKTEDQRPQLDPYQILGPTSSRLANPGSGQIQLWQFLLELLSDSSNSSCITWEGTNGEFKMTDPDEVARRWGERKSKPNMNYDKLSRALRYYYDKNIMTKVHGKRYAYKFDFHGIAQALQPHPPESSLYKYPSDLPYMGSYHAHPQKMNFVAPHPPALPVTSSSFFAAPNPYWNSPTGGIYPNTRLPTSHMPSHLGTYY
# Summary of the method: as §1
# [5] = biological target: ELF1 (Homo sapiens, UniProt P32519 1-619); settings: protein: recombinant; tags: N-terminal GST; dsDNA, one strand shown
# Summary of the method: as §1
# [6] = biological target: T5, EHF (Homo sapiens, UniProt Q9NZC4 1-300); settings: protein: recombinant; tags: N-terminal GST; dsDNA, one strand shown
# T5 sequence: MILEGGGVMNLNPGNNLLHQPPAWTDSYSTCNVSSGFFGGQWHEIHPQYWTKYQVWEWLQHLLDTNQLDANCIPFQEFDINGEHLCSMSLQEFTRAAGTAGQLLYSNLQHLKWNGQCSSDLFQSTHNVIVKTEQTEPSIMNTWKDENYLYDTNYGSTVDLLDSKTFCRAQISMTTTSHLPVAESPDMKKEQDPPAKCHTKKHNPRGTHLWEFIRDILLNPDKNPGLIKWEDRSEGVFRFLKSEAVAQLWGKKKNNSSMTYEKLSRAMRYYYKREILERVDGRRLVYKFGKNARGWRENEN
# Summary of the method: as §1
# [7] = biological target: SPI1 (Homo sapiens, UniProt P17947 1-270); settings: protein: recombinant; tags: N-terminal GST; dsDNA, one strand shown
# Summary of the method: as §1
# [8] = biological target: SPIB (Homo sapiens, UniProt Q01892 1-262); settings: protein: recombinant; tags: N-terminal GST; dsDNA, one strand shown
# Summary of the method: as §1
# [9] = biological target: T6, ELK3 (Homo sapiens, UniProt P41970 1-407); settings: protein: recombinant; tags: N-terminal GST; dsDNA, one strand shown
# T6 sequence: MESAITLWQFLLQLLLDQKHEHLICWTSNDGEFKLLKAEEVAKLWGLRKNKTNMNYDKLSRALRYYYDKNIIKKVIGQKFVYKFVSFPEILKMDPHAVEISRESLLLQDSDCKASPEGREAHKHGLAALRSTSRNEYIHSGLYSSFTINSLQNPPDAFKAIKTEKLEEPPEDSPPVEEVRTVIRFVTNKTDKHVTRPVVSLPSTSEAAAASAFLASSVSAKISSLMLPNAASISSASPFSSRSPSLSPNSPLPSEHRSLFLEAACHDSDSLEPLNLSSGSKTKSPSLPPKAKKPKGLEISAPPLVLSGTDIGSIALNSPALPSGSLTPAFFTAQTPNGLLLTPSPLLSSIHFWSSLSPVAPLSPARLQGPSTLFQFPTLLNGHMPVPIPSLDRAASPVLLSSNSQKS
# Summary of the method: as §1
# [10] = biological target: T7, FEV (Homo sapiens, UniProt Q99581 1-238); settings: protein: recombinant; tags: N-terminal GST; dsDNA, one strand shown
# T7 sequence: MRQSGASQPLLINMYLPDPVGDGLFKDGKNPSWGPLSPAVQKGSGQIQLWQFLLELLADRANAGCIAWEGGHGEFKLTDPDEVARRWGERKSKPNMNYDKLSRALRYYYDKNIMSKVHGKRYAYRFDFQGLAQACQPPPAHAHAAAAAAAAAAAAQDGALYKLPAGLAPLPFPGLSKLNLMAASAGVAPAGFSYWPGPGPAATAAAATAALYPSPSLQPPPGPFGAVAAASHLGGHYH
# Summary of the method: as §1
# [11] = biological target: ETV5 (Homo sapiens, UniProt P41161 1-510); settings: protein: recombinant; tags: N-terminal GST; dsDNA, one strand shown
# Summary of the method: as §1
# [12] = biological target: HSF1 (Homo sapiens, UniProt Q00613 1-529); settings: protein: recombinant; tags: N-terminal GST; chain copies: 3; dsDNA, one strand shown
# Summary of the method: as §1
# [13] = biological target: T8, SPIC (Homo sapiens, UniProt Q8N5J4 1-248); settings: protein: recombinant; tags: N-terminal GST; dsDNA, one strand shown
# T8 sequence: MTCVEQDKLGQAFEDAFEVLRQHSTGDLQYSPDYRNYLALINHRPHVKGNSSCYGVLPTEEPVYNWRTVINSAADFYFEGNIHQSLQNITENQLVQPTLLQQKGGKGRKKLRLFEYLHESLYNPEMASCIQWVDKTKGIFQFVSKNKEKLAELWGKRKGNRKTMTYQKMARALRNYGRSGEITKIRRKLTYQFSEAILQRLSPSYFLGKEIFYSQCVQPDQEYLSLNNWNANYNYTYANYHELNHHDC
# Summary of the method: as §1
# [14] = biological target: ELF4 (Homo sapiens, UniProt Q99607 1-663); settings: protein: recombinant; tags: N-terminal GST; dsDNA, one strand shown
# Summary of the method: as §1
# [15] = biological target: T9, ELK4 (Homo sapiens, UniProt P28324-2 1-405); settings: protein: recombinant; tags: N-terminal GST; dsDNA, one strand shown
# T9 sequence: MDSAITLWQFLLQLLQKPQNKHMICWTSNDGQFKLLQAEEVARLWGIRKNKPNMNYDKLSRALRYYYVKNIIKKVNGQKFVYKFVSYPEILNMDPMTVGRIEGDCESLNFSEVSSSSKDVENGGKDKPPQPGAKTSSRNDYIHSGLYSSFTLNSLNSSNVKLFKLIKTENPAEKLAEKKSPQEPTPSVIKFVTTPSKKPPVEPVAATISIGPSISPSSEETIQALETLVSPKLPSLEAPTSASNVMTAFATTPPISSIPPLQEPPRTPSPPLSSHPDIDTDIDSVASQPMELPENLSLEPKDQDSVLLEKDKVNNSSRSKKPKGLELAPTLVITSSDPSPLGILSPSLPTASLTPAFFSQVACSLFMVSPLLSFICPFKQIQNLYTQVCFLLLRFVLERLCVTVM
# Summary of the method: as §1
# [16] = biological target: T10, ETV2 (Homo sapiens, UniProt O00321 1-342); settings: protein: recombinant; tags: N-terminal GST; dsDNA, one strand shown
# T10 sequence: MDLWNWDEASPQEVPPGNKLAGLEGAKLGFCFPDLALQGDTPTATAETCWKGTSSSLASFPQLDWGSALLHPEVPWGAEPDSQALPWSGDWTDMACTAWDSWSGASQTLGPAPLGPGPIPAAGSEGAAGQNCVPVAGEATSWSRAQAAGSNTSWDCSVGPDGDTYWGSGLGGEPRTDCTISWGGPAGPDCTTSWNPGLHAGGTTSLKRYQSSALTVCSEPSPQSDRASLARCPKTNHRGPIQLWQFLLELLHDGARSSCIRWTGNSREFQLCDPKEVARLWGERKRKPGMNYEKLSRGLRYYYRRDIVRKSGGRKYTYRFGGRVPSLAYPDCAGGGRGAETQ
# Summary of the method: as §1
# [17] = biological target: T11, ELF3 (Homo sapiens, UniProt P78545 1-371); settings: protein: recombinant; tags: N-terminal GST; dsDNA, one strand shown
# T11 sequence: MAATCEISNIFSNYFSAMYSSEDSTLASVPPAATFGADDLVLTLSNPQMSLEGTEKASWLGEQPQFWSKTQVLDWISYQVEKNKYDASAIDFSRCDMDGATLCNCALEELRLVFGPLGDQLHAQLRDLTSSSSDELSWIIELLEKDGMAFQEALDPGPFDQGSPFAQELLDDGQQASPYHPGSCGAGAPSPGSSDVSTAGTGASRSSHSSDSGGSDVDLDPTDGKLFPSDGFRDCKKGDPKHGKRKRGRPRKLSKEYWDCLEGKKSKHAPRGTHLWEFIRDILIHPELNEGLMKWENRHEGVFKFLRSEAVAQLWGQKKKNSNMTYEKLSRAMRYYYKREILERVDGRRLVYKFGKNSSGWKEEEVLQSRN
# Summary of the method: as §1
# [18] = biological target: CRX (Homo sapiens, UniProt O43186 1-299); settings: protein: recombinant; tags: N-terminal GST; dsDNA, one strand shown
# Summary of the method: as §1
# [19] = biological target: ETV1 (Homo sapiens, UniProt P50549 1-477); settings: protein: recombinant; tags: N-terminal GST; dsDNA, one strand shown
# Summary of the method: as §1
# ETV5, sequence (P41161 whole entry): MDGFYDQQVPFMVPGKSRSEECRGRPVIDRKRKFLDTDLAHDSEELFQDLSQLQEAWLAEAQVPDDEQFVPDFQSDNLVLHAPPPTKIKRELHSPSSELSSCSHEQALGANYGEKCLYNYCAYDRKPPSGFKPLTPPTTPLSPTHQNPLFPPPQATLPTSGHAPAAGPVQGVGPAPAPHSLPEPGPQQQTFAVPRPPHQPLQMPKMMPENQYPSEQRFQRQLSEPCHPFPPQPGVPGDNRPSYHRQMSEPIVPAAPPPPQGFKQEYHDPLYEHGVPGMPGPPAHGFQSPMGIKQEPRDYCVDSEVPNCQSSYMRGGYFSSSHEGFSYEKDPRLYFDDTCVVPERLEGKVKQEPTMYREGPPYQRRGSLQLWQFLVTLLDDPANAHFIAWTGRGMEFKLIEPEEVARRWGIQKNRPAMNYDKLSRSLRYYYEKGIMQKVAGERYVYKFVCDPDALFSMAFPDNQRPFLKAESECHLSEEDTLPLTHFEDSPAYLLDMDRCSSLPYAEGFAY
# ELF1, sequence (P32519 whole entry): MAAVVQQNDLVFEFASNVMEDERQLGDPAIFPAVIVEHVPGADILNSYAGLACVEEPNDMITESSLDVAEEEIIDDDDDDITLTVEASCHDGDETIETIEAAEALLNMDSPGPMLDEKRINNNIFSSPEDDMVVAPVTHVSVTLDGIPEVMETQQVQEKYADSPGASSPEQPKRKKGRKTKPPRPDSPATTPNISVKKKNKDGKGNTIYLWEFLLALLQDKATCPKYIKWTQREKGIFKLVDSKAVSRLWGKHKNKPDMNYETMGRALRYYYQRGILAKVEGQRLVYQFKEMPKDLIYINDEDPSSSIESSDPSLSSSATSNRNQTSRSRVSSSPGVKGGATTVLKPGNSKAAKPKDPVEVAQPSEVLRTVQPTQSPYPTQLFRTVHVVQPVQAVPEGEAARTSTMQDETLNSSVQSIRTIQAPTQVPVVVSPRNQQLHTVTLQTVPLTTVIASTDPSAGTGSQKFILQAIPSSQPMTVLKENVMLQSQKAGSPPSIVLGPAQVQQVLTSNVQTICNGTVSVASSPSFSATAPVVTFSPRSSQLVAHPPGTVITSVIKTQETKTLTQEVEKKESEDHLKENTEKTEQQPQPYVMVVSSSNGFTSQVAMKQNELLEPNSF
# SPIB, sequence (Q01892 whole entry): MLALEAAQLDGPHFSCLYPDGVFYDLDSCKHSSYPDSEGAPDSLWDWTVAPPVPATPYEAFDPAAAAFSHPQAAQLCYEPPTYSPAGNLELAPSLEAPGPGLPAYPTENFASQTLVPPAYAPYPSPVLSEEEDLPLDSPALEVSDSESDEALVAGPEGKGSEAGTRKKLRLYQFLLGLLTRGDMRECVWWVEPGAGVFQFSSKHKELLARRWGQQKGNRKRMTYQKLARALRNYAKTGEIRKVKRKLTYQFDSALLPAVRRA
# ETV1, sequence (P50549 whole entry): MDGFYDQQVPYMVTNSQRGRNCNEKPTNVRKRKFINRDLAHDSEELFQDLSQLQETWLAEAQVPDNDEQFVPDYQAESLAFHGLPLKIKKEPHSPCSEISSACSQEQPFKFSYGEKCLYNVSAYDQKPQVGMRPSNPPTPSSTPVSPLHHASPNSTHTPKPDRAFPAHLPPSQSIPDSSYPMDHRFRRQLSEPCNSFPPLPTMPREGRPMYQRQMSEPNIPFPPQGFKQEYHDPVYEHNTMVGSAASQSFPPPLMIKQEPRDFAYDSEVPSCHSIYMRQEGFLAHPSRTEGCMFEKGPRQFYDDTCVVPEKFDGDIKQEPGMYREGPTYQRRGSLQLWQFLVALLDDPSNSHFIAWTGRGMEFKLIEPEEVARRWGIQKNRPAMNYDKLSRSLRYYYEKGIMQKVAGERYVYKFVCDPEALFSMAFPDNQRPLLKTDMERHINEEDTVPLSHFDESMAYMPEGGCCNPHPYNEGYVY
# ELF4, sequence (Q99607 whole entry): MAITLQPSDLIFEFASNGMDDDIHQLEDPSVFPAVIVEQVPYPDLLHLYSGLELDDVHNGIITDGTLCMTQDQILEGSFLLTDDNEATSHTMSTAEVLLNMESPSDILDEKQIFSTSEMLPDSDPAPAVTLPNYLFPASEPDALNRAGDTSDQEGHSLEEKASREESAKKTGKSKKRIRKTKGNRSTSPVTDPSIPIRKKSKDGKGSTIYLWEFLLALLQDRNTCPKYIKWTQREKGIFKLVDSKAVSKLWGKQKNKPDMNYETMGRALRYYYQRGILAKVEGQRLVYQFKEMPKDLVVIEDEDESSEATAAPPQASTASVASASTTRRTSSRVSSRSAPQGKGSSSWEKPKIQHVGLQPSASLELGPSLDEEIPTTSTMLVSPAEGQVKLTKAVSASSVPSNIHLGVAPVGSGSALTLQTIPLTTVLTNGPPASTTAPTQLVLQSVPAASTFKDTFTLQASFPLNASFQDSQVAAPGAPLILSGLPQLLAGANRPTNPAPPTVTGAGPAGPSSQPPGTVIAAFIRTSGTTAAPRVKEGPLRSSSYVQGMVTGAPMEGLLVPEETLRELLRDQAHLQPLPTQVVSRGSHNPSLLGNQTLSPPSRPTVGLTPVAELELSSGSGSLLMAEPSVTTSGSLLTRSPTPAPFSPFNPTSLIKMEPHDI
# HSF1, sequence (Q00613 whole entry): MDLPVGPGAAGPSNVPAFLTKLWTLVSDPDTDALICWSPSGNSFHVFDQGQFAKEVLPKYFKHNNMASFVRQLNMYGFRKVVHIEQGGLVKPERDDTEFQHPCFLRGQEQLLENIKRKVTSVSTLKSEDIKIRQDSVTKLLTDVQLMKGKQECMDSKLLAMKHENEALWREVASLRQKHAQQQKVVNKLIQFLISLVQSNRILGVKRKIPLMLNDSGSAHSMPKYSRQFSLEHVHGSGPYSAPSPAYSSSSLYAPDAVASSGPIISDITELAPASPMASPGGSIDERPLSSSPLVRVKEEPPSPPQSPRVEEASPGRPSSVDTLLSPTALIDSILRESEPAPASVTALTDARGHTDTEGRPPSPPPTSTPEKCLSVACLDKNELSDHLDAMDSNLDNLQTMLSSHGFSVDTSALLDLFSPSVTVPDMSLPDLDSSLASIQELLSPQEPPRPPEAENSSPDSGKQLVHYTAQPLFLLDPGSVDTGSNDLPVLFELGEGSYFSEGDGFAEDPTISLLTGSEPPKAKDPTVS
# CRX, sequence (O43186 whole entry): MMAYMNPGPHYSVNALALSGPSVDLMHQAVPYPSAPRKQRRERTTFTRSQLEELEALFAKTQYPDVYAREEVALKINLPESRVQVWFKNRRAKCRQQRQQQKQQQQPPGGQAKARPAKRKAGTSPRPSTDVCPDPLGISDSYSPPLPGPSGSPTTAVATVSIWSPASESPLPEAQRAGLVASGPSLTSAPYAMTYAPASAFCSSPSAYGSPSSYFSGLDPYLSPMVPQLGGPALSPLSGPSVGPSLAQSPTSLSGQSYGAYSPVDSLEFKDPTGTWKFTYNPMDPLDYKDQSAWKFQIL
sequence,measurement,setting,value
CTCATA,binding signal,[1],"1.39 fold enrichment (6-mer frequency, TF over GST control)"
same,binding signal,[2],"1.48 fold enrichment (6-mer frequency, TF over GST control)"
same,binding signal,[3],"1.36 fold enrichment (6-mer frequency, TF over GST control)"
same,binding signal,[4],"1.3 fold enrichment (6-mer frequency, TF over GST control)"
same,binding signal,[5],"1.38 fold enrichment (6-mer frequency, TF over GST control)"
same,binding signal,[6],"1.27 fold enrichment (6-mer frequency, TF over GST control)"
same,binding signal,[7],"1.43 fold enrichment (6-mer frequency, TF over GST control)"
same,binding signal,[8],"1.48 fold enrichment (6-mer frequency, TF over GST control)"
same,binding signal,[9],"1.34 fold enrichment (6-mer frequency, TF over GST control)"
same,binding signal,[10],"1.29 fold enrichment (6-mer frequency, TF over GST control)"
same,binding signal,[11],"1.37 fold enrichment (6-mer frequency, TF over GST control)"
same,binding signal,[12],"1.25 fold enrichment (6-mer frequency, TF over GST control)"
same,binding signal,[13],"1.46 fold enrichment (6-mer frequency, TF over GST control)"
same,binding signal,[14],"1.41 fold enrichment (6-mer frequency, TF over GST control)"
same,binding signal,[15],"1.35 fold enrichment (6-mer frequency, TF over GST control)"
same,binding signal,[16],"1.44 fold enrichment (6-mer frequency, TF over GST control)"
same,binding signal,[17],"1.34 fold enrichment (6-mer frequency, TF over GST control)"
same,binding signal,[18],"1.38 fold enrichment (6-mer frequency, TF over GST control)"
same,binding signal,[19],"1.39 fold enrichment (6-mer frequency, TF over GST control)"
